For 4 compounds, IC50 results are on record in PubChem BioAssay AID2172 (The Scripps Research Institute Molecular Screening Center, 2009).

The list shows a part of the results. Activity calls are given as the source filed them. How the calls were made is not given here. A value given as a limit tells only on which side of the number the result lay.

The nature of the test: DNA intercalator displacement (FID) – biochemical, fluorescence, counter-screen for HCV NS3 helicase inhibitor project, dose response (AID 2172). Particulars: fluorescent intercalator displacement from DNA.
The term IC50 denotes the point on the concentration scale where inhibition reaches its midpoint. For `CC(Oc1ccccc1)C(=O)Nc1oc(-c2ccco2)c(-c2ccco2)c1C#N` (centres undefined), the IC50 was > 79.4 µM (inactive).
Regarding `Cc1cc(O)c(C(=O)/C=C/c2c(F)c(F)c(F)c(F)c2F)c(=O)o1`, the IC50 was > 79.4 µM (inactive).
For `Cc1ccc(/C=C/C(=O)Nc2ccc([N+](=O)[O-])c(NC(=O)/C=C/c3ccc(C)o3)c2)o1`, the IC50 is > 79.4 µM (inactive).
With `Cc1cc(N2C(=O)C(O)=C(C(=O)c3ccc(C)o3)C2c2ccc(OCc3ccccc3)cc2)no1` (centres undefined), the IC50 is > 79.4 µM (inactive).
